Results published in PubChem BioAssay (EPA / NIEHS).
“And” between values parts separate entries of the source, which are not always exact repeats. Identical values can stand only once. Results filed as inconclusive are left out. More than one record can exist for a structure, and the calls need not agree. The source made the active and inactive calls. How the source made its calls, unless noted: active means hit-call score of the fitted dose curve at least 0.9, where 1 is the maximum; inconclusive means response in the unintended direction; inactive means score below 0.9.

Assays:
[1] = BSK_4H_Eotaxin3: BioMAP Diversity Plus: 4H Assay for Eotaxin 3 Biomarker Activity (AID 2283000; active means hit-call score of the fitted dose curve at least 0.9, where 1 is the maximum; inactive means score below 0.9); conditions: primary human endothelial cells (HUVEC); actives raise or lower the signal
Method in brief: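 Human umbilical vein endothelial cells (BSK_4H system) dosed with test chemical; Eotaxin-3 (CCL26) measured by ELISA 24 h after dosing. Bidirectional curve fitting relative to DMSO negative control as baseline.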

[2] = molecular target: human Peroxisome Proliferator-activated Receptor alpha (PPARa), PPARA (gene 5465) (UniProt Q07869); test: ATG_PPARa_TRANS: Attagene TRANS-FACTORIAL HepG2 Assay for human Peroxisome Proliferator-activated Receptor alpha (PPARa) (AID 2283001);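 on AC50: potency for gain of reporter signal over DMSO so agonist or activator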
human Peroxisome Proliferator-activated Receptor alpha (PPARa), PPARA (gene 5465), sequence (Q07869 whole entry, looked up, the tested form may be a part): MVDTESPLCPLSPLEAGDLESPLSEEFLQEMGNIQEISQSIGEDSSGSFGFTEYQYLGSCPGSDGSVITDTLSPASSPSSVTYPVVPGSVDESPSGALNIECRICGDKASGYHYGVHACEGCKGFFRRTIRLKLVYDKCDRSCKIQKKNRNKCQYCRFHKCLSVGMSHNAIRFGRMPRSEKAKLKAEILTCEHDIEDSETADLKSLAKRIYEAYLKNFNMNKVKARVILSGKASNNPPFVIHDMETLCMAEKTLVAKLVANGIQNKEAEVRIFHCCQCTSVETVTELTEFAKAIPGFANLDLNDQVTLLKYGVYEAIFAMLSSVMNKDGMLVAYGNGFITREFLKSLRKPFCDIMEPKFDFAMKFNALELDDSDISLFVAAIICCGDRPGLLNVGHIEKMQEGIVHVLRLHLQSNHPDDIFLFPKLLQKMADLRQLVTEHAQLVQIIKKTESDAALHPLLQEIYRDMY
Method in brief: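 Transient HepG2 transfection, GAL4-UAS reporters, NR-Gal4 chimeras; 24 h compound exposure. Readout: reporter transcripts by RT-PCR, 6-FAM primer extension, HpaI digest, capillary electrophoresis. Positive direction vs DMSO baseline.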

[3] = read-out: Intercellular Adhesion Molecule 1 (ICAM1), ICAM1 (gene 3383); test: BSK_3C_ICAM1: BioMAP Diversity Plus: 3C Assay for Intercellular Adhesion Molecule 1 (ICAM1) Biomarker Activity (AID 2283003; active means hit-call score of the fitted dose curve at least 0.9, where 1 is the maximum; inactive means score below 0.9); conditions: primary human endothelial cells (HUVEC); actives raise or lower the signal
Method in brief: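 Using DMSO as baseline, bidirectional curve fitting was applied to ICAM-1 ELISA signals from HUVEC in the 3C system, measured 24 h after compound addition.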

[4] = BSK_3C_Proliferation: Cell Proliferation Assessment in the BioMAP Diversity Plus: 3C Assay (AID 2283006; active means hit-call score of the fitted dose curve at least 0.9, where 1 is the maximum; inactive means score below 0.9;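 on AC50: potency may reflect either rise or fall in cell number versus DMSO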); conditions: primary human endothelial cells (HUVEC)
Method in brief: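 Measured here: sulforhodamine B (0.1%) staining of TCA-fixed sub-confluent umbilical vein endothelial cultures 48 h post-dosing, absorbance 560 nm. DMSO served as negative control and baseline; both signal gain and loss were modelled.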

[5] = molecular target: human Peroxisome Proliferator-activated Receptor delta (PPARd), PPARD (gene 5467) (UniProt Q03181); test: ATG_PPARd_TRANS: Attagene TRANS-FACTORIAL HepG2 Assay for human Peroxisome Proliferator-activated Receptor delta (PPARd) (AID 2283002)
human Peroxisome Proliferator-activated Receptor delta (PPARd), PPARD (gene 5467), sequence (Q03181 whole entry, looked up, the tested form may be a part): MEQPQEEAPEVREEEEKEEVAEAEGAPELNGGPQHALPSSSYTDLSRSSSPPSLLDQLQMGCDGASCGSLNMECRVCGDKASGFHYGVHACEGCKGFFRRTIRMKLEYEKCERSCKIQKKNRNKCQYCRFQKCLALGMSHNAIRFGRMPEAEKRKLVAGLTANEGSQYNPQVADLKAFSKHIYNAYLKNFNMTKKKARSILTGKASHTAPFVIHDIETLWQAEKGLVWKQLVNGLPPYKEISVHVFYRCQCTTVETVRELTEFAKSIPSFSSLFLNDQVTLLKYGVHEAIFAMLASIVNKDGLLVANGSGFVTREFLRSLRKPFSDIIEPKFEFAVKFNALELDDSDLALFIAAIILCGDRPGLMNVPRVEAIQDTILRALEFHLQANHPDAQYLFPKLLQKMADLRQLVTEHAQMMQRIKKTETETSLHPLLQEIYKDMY
Method in brief: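 Fluorescence from capillary electrophoresis of labelled RT-PCR reporter fragments gives the signal; DMSO sets baseline. Cells: HepG2 transiently carrying GAL4-UAS reporter units plus chimeric nuclear receptor-Gal4 proteins, exposed to chemicals for 24 h.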

[6] = molecular target: human Retinoic Acid Receptor beta (RARb), RARB (gene 5915) (UniProt P10826); test: ATG_RARb_TRANS: Attagene TRANS-FACTORIAL HepG2 Assay for human Retinoic Acid Receptor beta (AID 2283004)
human Retinoic Acid Receptor beta (RARb), RARB (gene 5915), sequence (P10826 whole entry, looked up, the tested form may be a part): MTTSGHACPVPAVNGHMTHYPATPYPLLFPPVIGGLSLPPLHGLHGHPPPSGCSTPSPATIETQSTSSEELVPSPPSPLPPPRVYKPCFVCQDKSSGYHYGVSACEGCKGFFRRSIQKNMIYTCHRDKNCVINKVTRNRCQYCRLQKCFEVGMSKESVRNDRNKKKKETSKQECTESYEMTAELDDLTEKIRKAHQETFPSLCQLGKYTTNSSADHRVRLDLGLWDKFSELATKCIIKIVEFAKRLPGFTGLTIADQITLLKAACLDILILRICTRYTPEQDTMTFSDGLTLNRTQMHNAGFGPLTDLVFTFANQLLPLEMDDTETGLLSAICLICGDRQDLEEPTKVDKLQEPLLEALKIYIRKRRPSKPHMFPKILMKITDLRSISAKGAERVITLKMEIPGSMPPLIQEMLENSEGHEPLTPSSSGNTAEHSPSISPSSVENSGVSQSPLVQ
Method in brief: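 Induction of reporter mRNA from a chimeric RARb-Gal4 construct was measured by RT-PCR, FAM labelling, HpaI digestion and capillary electrophoresis. Measurements followed 24 h compound treatment of transiently transfected human HepG2 liver cells, with DMSO as baseline.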

[7] = molecular target: Peroxisome proliferator-activated receptor gamma (Homo sapiens) (UniProt P37231); test: ATG_PPARg_TRANS: Attagene TRANS-FACTORIAL HepG2 Assay for human Peroxisome Proliferator-activated Receptor-gamma (PPARg) (AID 2283007)
Peroxisome proliferator-activated receptor gamma (Homo sapiens), sequence (P37231 whole entry, looked up, the tested form may be a part): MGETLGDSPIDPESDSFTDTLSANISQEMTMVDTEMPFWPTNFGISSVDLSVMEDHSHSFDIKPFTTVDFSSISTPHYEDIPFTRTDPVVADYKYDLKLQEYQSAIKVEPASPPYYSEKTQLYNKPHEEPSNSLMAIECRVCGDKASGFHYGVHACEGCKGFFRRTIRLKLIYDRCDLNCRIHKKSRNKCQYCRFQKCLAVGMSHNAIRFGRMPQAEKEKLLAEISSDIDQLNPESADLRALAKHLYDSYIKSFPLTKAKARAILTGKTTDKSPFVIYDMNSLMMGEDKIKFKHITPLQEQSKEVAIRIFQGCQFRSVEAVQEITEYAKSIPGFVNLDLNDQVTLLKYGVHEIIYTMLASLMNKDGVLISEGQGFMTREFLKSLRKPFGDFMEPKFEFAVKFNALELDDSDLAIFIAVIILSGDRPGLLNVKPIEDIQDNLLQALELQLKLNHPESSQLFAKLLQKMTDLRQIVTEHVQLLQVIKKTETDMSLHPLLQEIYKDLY
Method in brief: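 After 24 h of chemical exposure, transfected HepG2 cells carrying PPARγ-Gal4 chimera reporter constructs are lysed for RNA. Reporter transcripts are measured by RT-PCR and capillary electrophoresis with fluorescent labelling, and gain of signal is fitted versus DMSO.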

[8] = molecular target: Nuclear receptor subfamily 1 group I member 2 (Homo sapiens) (UniProt O75469); test: ATG_PXR_TRANS: Attagene TRANS-FACTORIAL HepG2 Assay for human Pregnane X Receptor (PXR) (AID 2283008)
Nuclear receptor subfamily 1 group I member 2 (Homo sapiens), sequence (O75469 whole entry, looked up, the tested form may be a part): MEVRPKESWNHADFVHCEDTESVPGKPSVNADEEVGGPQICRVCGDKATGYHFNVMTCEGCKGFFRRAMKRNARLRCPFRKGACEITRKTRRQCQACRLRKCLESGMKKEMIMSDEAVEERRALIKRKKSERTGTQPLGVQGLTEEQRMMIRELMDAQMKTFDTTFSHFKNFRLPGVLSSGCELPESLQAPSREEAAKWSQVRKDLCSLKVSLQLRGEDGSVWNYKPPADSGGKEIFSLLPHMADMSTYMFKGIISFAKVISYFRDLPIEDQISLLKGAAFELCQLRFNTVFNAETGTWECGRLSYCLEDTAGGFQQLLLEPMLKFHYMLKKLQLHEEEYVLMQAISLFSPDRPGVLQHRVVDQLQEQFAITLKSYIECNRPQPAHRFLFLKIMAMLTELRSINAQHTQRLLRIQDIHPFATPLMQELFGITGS
Method in brief: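 Transactivation by exogenous PXR–GAL4 fusion measured as reporter transcript induction after 24 h compound treatment of transfected human HepG2 cells. Read-out via RT-PCR and capillary electrophoresis of labelled fragments, fitted upward relative to DMSO.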

[9] = molecular target: human Retinoic Acid Receptor gamma (RARg), RARG (gene 5916) (UniProt P13631); test: ATG_RARg_TRANS: Attagene TRANS-FACTORIAL HepG2 Assay for human Retinoic Acid Receptor gamma (RARg) (AID 2283009);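 on AC50: AC50 is for reporter induction above DMSO meaning RARg activation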
human Retinoic Acid Receptor gamma (RARg), RARG (gene 5916), sequence (P13631 whole entry, looked up, the tested form may be a part): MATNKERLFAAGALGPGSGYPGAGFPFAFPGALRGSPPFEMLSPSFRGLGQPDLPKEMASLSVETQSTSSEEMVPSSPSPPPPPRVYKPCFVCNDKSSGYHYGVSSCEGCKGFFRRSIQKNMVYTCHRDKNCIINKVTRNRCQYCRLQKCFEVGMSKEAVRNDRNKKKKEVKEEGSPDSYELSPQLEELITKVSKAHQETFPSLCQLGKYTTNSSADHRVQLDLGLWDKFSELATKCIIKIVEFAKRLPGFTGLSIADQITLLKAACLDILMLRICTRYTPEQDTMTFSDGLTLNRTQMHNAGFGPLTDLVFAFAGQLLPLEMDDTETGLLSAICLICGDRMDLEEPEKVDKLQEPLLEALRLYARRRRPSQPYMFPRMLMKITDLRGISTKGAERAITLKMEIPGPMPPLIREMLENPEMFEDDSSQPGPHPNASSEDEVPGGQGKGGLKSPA
Method in brief: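 Gain-of-signal relative to DMSO is reported from fluorescent capillary electrophoresis of RT-PCR reporter products. These came from HepG2 cells expressing transfected RARg-GAL4 chimeras with UAS reporters, harvested 24 h after dosing.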

[10] = molecular target: Retinoic acid receptor alpha (Homo sapiens) (UniProt P10276); test: ATG_RARa_TRANS: Attagene TRANS-FACTORIAL HepG2 Assay for human Retinoic Acid Receptor alpha (RARa) (AID 2283005)
Retinoic acid receptor alpha (Homo sapiens), sequence (P10276 whole entry, looked up, the tested form may be a part): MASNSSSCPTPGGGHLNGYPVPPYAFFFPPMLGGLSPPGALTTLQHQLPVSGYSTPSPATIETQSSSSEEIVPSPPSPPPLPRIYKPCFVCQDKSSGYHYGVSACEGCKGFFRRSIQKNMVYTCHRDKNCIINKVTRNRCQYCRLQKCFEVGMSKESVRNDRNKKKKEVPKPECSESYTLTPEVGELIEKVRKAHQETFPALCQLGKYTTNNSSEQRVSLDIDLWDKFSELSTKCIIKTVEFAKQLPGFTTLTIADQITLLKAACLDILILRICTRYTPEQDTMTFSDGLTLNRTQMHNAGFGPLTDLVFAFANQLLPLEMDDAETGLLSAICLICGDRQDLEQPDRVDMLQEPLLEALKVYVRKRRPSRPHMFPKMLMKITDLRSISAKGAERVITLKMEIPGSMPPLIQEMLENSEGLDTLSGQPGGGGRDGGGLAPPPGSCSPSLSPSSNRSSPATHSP
Method in brief: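 HepG2 transiently transfected with multiplex GAL4-UAS reporter units including a human RARa–GAL4 chimera; 24 h compound exposure. Reporter mRNA quantified by RT-PCR, 6-FAM labeling and capillary electrophoresis; gain of signal versus DMSO.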

Measured: AC50

Cc1ccccc1[N+](=O)[O-]
inactive: [1] | [2] | [3] | [4]

Cc1cc2c3c(c1)C(c1ccccc1)=N[C@@H](NC(=O)c1ccncc1)C(=O)N3CC2
active: [7] 1.71 µM | [8] 2.54 µM
not listed: [10]
inactive: all other assays above

Oc1c(Cl)c(Cl)c(Cl)c(Cl)c1Cl
active: [1] 17 µM and 9.54 µM | [3] 33.7 µM | [4] 15.4 µM and 14.7 µM | [7] 4.28 µM and 2.53 µM and 7.91 µM | [8] 13.8 µM and 3.3 µM
inactive: [2] | [3] | [10] | [8] | [9]

Nn1cnnc1
inactive: [1] | [2] | [3] | [6] | [4] | [7]

COc1ccc(O)c(C(C)(C)C)c1
active: [8] 4.55 µM
not listed: [5]
inactive: all other assays above

CN(C)CCO
not listed: [10]
inactive: all other assays above

O=C(O)C(F)(F)C(F)(F)C(F)(F)C(F)(F)C(F)(F)C(F)(F)C(F)(F)C(F)(F)F
inactive: [1] | [5] | [3] | [4] | [9]
active: [1] 40.2 µM and 43.3 µM | [2] 15.9 µM and 27.4 µM and 22.5 µM | [4] 49.7 µM and 48 µM | [7] 43.4 µM and 70 µM and 42.3 µM | [8] 47.5 µM and 104 µM and 50 µM

Clc1ccc(C(c2ccccc2Cl)C(Cl)(Cl)Cl)cc1 (stereo not drawn)
inactive: [2] | [5] | [7] | [8] | [9]
active: [1] 20.3 µM | [3] 21.7 µM | [4] 7.61 µM | [8] 3.39 µM and 2.82 µM and 3.97 µM

c1ccc(-c2ccccc2)cc1
inactive: [1] | [2] | [5] | [3] | [4] | [8]

ClC(Cl)=C(c1ccc(Cl)cc1)c1ccc(Cl)cc1
inactive: [2] | [5] | [7]
active: [1] 31.2 µM | [2] 26.2 µM | [3] 34 µM | [8] 6.11 µM [middle of 4 runs]

Clc1ccc(Cl)cc1
not listed: [10]
inactive: all other assays above

Cc1ccccc1O
not listed: [5] | [6] | [7]
inactive: all other assays above

CC#Cc1cc(C)nc(Nc2ccccc2)n1
active: [2] 0.606 µM | [4] 17.9 µM | [7] 6.26 µM
inactive: [1] | [5] | [3] | [8]

O=NN(c1ccccc1)c1ccccc1
active: [4] 6.14 µM | [8] 29.9 µM
inactive: [1] | [2] | [5] | [3] | [7]

Sc1ccccc1
inactive: [1] | [2] | [5] | [3] | [4] | [8]

O=C(NC(=O)c1c(F)cccc1F)Nc1cc(Cl)c(OC(F)(F)C(F)F)c(Cl)c1
not listed: [6]
inactive: all other assays above

Cc1ccc(O)c(C)c1
not listed: [8] | [9] | [10]
inactive: all other assays above

O=S(=O)(O)C(F)(F)C(F)(F)C(F)(F)C(F)(F)F
not listed: [6] | [10]
inactive: all other assays above

Cc1cc(O)ccc1Cl
not listed: [10]
inactive: all other assays above

CCC(C)c1cc([N+](=O)[O-])cc([N+](=O)[O-])c1O (stereo not drawn)
inactive: [5] | [3] | [10] | [9]
active: [1] 11.3 µM | [2] 49.6 µM | [4] 8.95 µM | [7] 17.3 µM | [8] 26.9 µM

Cc1cc(-c2ccc(N)c(C)c2)ccc1N
active: [7] 100 µM
inactive: [1] | [2] | [3] | [6] | [10] | [4] | [7] | [8] | [9]

O=C(O)C(F)(F)C(F)(F)C(F)(F)C(F)(F)C(F)(F)C(F)(F)C(F)(F)C(F)(F)C(F)(F)F
inactive: [5] | [3] | [6] | [10] | [8] | [9]
active: [1] 29.9 µM and 49.3 µM and 51.1 µM | [2] 33.4 µM and 24.7 µM and 23.9 µM | [3] 46.5 µM and 58.4 µM | [4] 36.3 µM and 46.6 µM and 45.4 µM | [7] 52.1 µM and 12.9 µM | [8] 45.7 µM and 60.9 µM | [9] 33.4 µM

COS(=O)(=O)OC
inactive: [1] | [2] | [5] | [3] | [4]

ClC1=C(Cl)[C@]2(Cl)[C@@H]3[C@H]4C[C@H]([C@@H]5O[C@H]45)[C@@H]3[C@@]1(Cl)C2(Cl)Cl
active: [6] 0.859 µM | [4] 8.62 µM | [9] 0.937 µM
not listed: [5]
inactive: all other assays above

CCCCCCCCOC(=O)c1ccccc1C(=O)OCCCCCCCC
active: [1] 14 µM | [7] 38.4 µM
inactive: [2] | [3] | [10] | [4] | [8]

CCNc1nc(NC(C)C)nc(SC)n1
not listed: [6] | [9] | [10]
inactive: all other assays above

CCCCCCCCCC[N+](C)(C)CCCCCCCCCC
active: [1] 4.08 µM | [3] 6.48 µM | [4] 1.8 µM
not listed: [5] | [6]
inactive: all other assays above

CCCCCCCCCc1ccc(O)cc1
inactive: [5] | [6] | [10] | [8] | [9]
active: [1] 15.2 µM | [2] 33.4 µM and 21.6 µM and 16.9 µM | [5] 25.5 µM and 33.4 µM | [3] 15.4 µM | [4] 11.2 µM | [7] 33.4 µM and 25.1 µM and 9.23 µM | [8] 21.2 µM

CC(C)(c1ccccc1)c1ccc(O)cc1
active: [1] 35.3 µM | [3] 36.4 µM | [7] 18.3 µM | [8] 2.93 µM [middle of 4 runs]
inactive: [2] | [5] | [6] | [10] | [7] | [9]
